Rows were chosen to be rich in hits. Some 3.6% of all compounds tested hit in one or more screens of this group.
Myeloid diff 2: promotes myeloid progenitor differentiation; ER-HoxA9 myeloid progenitors, lysozyme-GFP differentiation, flow cytometry; calls only at 10 µM; actives 1% (n = 360,000); AID 624256;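 active = normalized GFP-positive differentiation at or above the plate's own cutoff, the solvent-only control mean plus 3 SD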;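 also: cells exposed to compound for four days before flow analysis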
CendR NRP1 mod: NRP-1/CendR interaction modulation; O14786; FAM-RPARPAR peptide binding to NRP-1, fluorescence polarization; inhibition, % at 25 µM; actives 0.85% (n = 360,000);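 active = inhibition or corrected inhibition above about 18%, plus a signal ratio from 0.5 to 1.5, limit read from the data, passing the limit was not always enough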
Target sequence (O14786 whole entry, looked up): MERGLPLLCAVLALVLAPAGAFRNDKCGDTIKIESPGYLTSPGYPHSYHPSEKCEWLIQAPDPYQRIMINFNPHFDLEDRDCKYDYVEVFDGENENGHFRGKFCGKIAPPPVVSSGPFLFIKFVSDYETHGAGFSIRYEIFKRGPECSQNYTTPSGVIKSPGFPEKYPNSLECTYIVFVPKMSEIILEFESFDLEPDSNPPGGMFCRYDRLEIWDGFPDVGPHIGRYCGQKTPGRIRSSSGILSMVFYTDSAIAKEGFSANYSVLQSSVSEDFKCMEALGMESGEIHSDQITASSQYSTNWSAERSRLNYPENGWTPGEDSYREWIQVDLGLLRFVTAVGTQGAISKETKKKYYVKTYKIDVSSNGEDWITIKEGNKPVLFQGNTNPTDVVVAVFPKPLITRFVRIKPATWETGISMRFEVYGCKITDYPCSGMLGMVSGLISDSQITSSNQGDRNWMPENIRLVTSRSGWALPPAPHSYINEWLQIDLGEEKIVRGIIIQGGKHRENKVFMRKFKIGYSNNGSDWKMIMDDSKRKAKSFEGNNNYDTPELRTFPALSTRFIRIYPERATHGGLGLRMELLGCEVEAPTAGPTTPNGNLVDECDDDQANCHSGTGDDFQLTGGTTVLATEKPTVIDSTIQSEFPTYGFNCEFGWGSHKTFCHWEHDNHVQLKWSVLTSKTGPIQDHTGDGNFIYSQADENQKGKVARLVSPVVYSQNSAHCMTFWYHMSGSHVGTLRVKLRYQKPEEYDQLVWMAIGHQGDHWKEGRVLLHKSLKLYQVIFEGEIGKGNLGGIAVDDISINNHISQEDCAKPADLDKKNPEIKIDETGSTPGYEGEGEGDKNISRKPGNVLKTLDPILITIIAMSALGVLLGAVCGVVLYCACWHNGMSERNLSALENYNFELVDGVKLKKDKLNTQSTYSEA
NadD inh: NadD (S. aureus) enzyme inhibition; purified NadD enzyme, colorimetric absorbance read-out; inhibition, % at 20 µM; actives 0.78% (n = 360,000); AID 602399; in the data active = inhibition above about 26%
CRFR2-BP antag: blocks CRF-induced signaling of the CRF-BP/CRF-R2 complex. HEK293 CRF-R2/CRF-BP, CRF-induced calcium fluorescence. inhibition, % at 11.8 µM. actives 0.59% (n = 350,000);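 active = inhibition of the ligand-induced calcium signal above about 50% at the single tested concentration, limit read from the data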
FAS-TE inh: FAS thioesterase (human) inhibition; actives 0.67% (n = 360,000); P49327; recombinant FAS-TE, OMFH fluorogenic substrate, fluorescence endpoint; inhibition, % at 15 µM;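 active = compounds whose normalised, plate-corrected inhibition of enzyme fluorescence in the single-dose primary screen is 50% or more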;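 also: 0% = DMSO with enzyme and 100% = substrate without enzyme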
FAS-TE inh conf: confirmation of human fatty acid synthase thioesterase inhibitors; shares compounds with FAS-TE inh; recombinant FAS-TE, OMFH fluorogenic substrate, fluorescence; inhibition, % at 15 µM; actives 45% (n = 2,300); AID 624325;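 active = compounds inhibiting the enzyme by at least 50% at 15 µM in any one of the replicates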;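 also: 0% = enzyme with DMSO only and 100% = wells lacking enzyme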
Starred values were filed as active, the others as inactive.

What do the screens show for `CNc1cncc(-c2cccc(C(=O)N(C)C)c2)n1`?
Myeloid diff 2: inactive; CendR NRP1 mod: 7; NadD inh: 3; FAS-TE inh: -7

Results for Cc1nn(-c2ccc(N3CCCCC3)nn2)c(C)c1CCC(=O)Nc1ccc(F)c(F)c1 ?
Myeloid diff 2: inactive; CendR NRP1 mod: -7; NadD inh: 14; CRFR2-BP antag: 12; FAS-TE inh: 13

What do the screens show for `Cc1cc(Cl)ccc1NC(=O)COC(=O)c1cc([N+](=O)[O-])ccc1N1CCOCC1`?
Myeloid diff 2: inactive; CendR NRP1 mod: -6; NadD inh: -8; CRFR2-BP antag: -16; FAS-TE inh: 77*; FAS-TE inh conf: 79*

Results for CC(C)OCCCN(C)C1CCN(S(=O)(=O)c2csc(C(N)=O)c2)CC1 ?
Myeloid diff 2: inactive; CendR NRP1 mod: 13; NadD inh: -2; CRFR2-BP antag: -3; FAS-TE inh: -7

How did Cc1ccc(C)c(N2CCN(C(=O)CCS(=O)(=O)c3ccc4c(c3)CCN4C(=O)C3CC3)CC2)c1 do in these assays?
Myeloid diff 2: inactive; CendR NRP1 mod: -1; NadD inh: 10; CRFR2-BP antag: 7; FAS-TE inh: 14

What do the screens show for `COc1cc2cc(CN(Cc3cccs3)C(=S)Nc3ccccc3)c(=O)[nH]c2cc1OC`?
Myeloid diff 2: inactive; CendR NRP1 mod: 3; NadD inh: 5; CRFR2-BP antag: -32; FAS-TE inh: 79*; FAS-TE inh conf: 31

Results for O=C(NCc1ccccc1)C1c2ccccc2OCC(=O)N1Cc1ccccc1 (stereo not drawn) ?
Myeloid diff 2: inactive; CendR NRP1 mod: 12; NadD inh: 0; FAS-TE inh: -10

How did O=C(O)CNc1nc(NCc2ccc(Cl)cc2)ccc1[N+](=O)[O-] do in these assays?
Myeloid diff 2: inactive; CendR NRP1 mod: 6; NadD inh: 5; CRFR2-BP antag: 11; FAS-TE inh: -5

Results for C[C@H](CO)N1C[C@H](C)[C@@H](CN(C)C(=O)Nc2ccccc2)Oc2c(NC(=O)Nc3ccc(C(F)(F)F)cc3)cccc2C1=O ?
Myeloid diff 2: inactive; CendR NRP1 mod: 9; NadD inh: -8; CRFR2-BP antag: 4; FAS-TE inh: 83*; FAS-TE inh conf: 92*

What do the screens show for `CCN(CC)Cc1nc2nc(Cl)c(Cl)nc2[nH]1`?
Myeloid diff 2: inactive; CendR NRP1 mod: -23; NadD inh: -4; CRFR2-BP antag: -40; FAS-TE inh: -6

What do the screens show for `CCc1ccc(OCC(=O)N2c3ccccc3CCc3ccccc32)cc1`?
Myeloid diff 2: inactive; CendR NRP1 mod: -20; NadD inh: 1; CRFR2-BP antag: 9; FAS-TE inh: 52*; FAS-TE inh conf: 22

Results for NS(=O)(=O)c1ccc(CCNC(=O)CSc2nc3c(sc(=S)n3-c3ccccc3)c(=O)[nH]2)cc1 ?
Myeloid diff 2: inactive; CendR NRP1 mod: -5; NadD inh: 5; CRFR2-BP antag: 2; FAS-TE inh: -1

Results for COc1ccc(/C=C(\NC(=O)c2ccc([N+](=O)[O-])cc2)C(=O)N2CCOCC2)cc1 ?
Myeloid diff 2: inactive; CendR NRP1 mod: 4; NadD inh: -2; CRFR2-BP antag: 5; FAS-TE inh: 82*; FAS-TE inh conf: 87*

How did O=C(CN1C(=O)CSc2cc(S(=O)(=O)N3CCCCCC3)ccc21)NCCc1ccccc1 do in these assays?
Myeloid diff 2: inconclusive; CendR NRP1 mod: -2; NadD inh: -4; CRFR2-BP antag: 4; FAS-TE inh: 50*; FAS-TE inh conf: 9

Results for O=[N+]([O-])c1cccc(OCCN2CCC(Cc3ccccc3)CC2)c1 ?
Myeloid diff 2: inactive; CendR NRP1 mod: 2; NadD inh: -5; CRFR2-BP antag: 2; FAS-TE inh: 63*; FAS-TE inh conf: 67*

How did OCC[C@@H]1C[C@H](O)[C@@H](O)[C@]2(OCc3cc(Cl)ccc32)O1 do in these assays?
Myeloid diff 2: inactive; CendR NRP1 mod: 7; NadD inh: -8; FAS-TE inh: -13

What do the screens show for `CCCCCN(C(=O)CCC(=O)OCC(=O)c1ccc(F)c(F)c1)c1c(N)n(CCCC)c(=O)[nH]c1=O`?
Myeloid diff 2: inactive; CendR NRP1 mod: -6; NadD inh: -2; CRFR2-BP antag: 14; FAS-TE inh: 16

Results for COc1ccccc1N1CC(C(=O)Nc2cc(C(F)(F)F)ccc2N2CCCC2)CC1=O (stereo not drawn) ?
Myeloid diff 2: inactive; CendR NRP1 mod: -5; NadD inh: 0; CRFR2-BP antag: -6; FAS-TE inh: 63*; FAS-TE inh conf: 65*

How did Cc1ccc(S(=O)(=O)N2CCN(C(=O)c3cc4c(C)nn(-c5ccccc5)c4s3)CC2)cc1 do in these assays?
Myeloid diff 2: inactive; CendR NRP1 mod: -4; NadD inh: 13; CRFR2-BP antag: -1; FAS-TE inh: 62*; FAS-TE inh conf: 13

How did CCN(CC)CCCn1c2c(c(SCC(=O)Nc3cc(OC)cc(OC)c3)nc1=O)CCC2 do in these assays?
Myeloid diff 2: inactive; CendR NRP1 mod: 9; NadD inh: -4; CRFR2-BP antag: -10; FAS-TE inh: -7

Results for O=C(/C=C/c1cccs1)N1CCC2(CC1)Oc1ccc(F)cc1C(=O)C21CC(c2ccc(Cl)cc2)=NO1 (stereo not drawn) ?
Myeloid diff 2: inactive; CendR NRP1 mod: 2; NadD inh: 11; CRFR2-BP antag: -4; FAS-TE inh: 62*; FAS-TE inh conf: -5

How did Cc1ccc2cc3cc(C(=O)N4CC(C)CC(C)C4)oc3nc2c1 (stereo not drawn) do in these assays?
Myeloid diff 2: inactive; CendR NRP1 mod: -1; NadD inh: 0; CRFR2-BP antag: 9; FAS-TE inh: 82*; FAS-TE inh conf: 42

Results for O=C(CSc1nc2ccccc2n1S(=O)(=O)c1cccc([N+](=O)[O-])c1)NCCc1ccccc1 ?
Myeloid diff 2: inactive; CendR NRP1 mod: 4; NadD inh: -4; CRFR2-BP antag: -10; FAS-TE inh: 76*; FAS-TE inh conf: 69*

How did O=C(Nc1c2c(nn1-c1ccccc1)CS(=O)C2)c1ccc2c(c1)OCO2 (stereo not drawn) do in these assays?
Myeloid diff 2: inactive; CendR NRP1 mod: 16; NadD inh: -4; CRFR2-BP antag: 5; FAS-TE inh: -10

What do the screens show for `COc1ccc(S(=O)(=O)N(C)C[C@H]2Oc3c(NC(=O)Nc4ccc(C(F)(F)F)cc4)cccc3C(=O)N([C@H](C)CO)C[C@@H]2C)cc1`?
Myeloid diff 2: inactive; CendR NRP1 mod: 15; NadD inh: -14; CRFR2-BP antag: 0; FAS-TE inh: 61*; FAS-TE inh conf: 45

Screening data as filed in PubChem.
